# Bioassay records deposited in PubChem by several laboratories.
# Shown is part of a subset that was picked to be rich in hits.
# PostGolgi yeast: phenotypic screen on post-Golgi transport, primary screen; post-Golgi transport phenotypic cell assay; inhibition, % at 10 µM; actives 0.9% (n = 98,000); AID 739, 2007;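 note: yeast cells grown in 1536-well plates; yeast grown about 18 h at 30C before absorbance read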
# PostGolgi ctrl: growth inhibition of yeast control strain, primary screen, counter-screen for post-Golgi transport modulator project; actives 5% (n = 98,000); inhibition, % at 10 µM; AID 738, 2007; efflux-deficient yeast background strain, growth absorbance A615, 16 h
# GALR2 ag: GALR2 receptor agonists, primary screen, cell-based; Galanin receptor type 2 (Homo sapiens), O43603; GALR2-expressing cells, agonist activation read-out; activation, % (concentration not given with the values); actives 0.48% (n = 140,000); AID 803, 2007; in the data active = activation above about 5%, passing the limit was not always enough
# GALR2 antag: GALR2 antagonists in receptor-expressing cells, primary screen | Galanin receptor type 2 (Homo sapiens), O43603 | antagonist mode | inhibition, % at 4 µM | actives 0.39% (n = 140,000) | AID 828, 2007; in the data active = inhibition above about 27%;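 note: cells stimulated with galanin 1-16 at roughly its EC80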
# S1P2 blocker: human S1P2 receptor antagonists, primary screen, cell-based; Sphingosine 1-phosphate receptor 2 (Homo sapiens), O95136; cell-based S1P2 antagonist assay, inhibition at 5 uM; inhibition, % at 5 µM; actives 0.21% (n = 97,000); in the data active = inhibition above about 45%;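 note: CRE beta-lactamase reporter cells expressing human S1P2 stimulated with S1P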
# Target sequence (O95136 whole entry, looked up): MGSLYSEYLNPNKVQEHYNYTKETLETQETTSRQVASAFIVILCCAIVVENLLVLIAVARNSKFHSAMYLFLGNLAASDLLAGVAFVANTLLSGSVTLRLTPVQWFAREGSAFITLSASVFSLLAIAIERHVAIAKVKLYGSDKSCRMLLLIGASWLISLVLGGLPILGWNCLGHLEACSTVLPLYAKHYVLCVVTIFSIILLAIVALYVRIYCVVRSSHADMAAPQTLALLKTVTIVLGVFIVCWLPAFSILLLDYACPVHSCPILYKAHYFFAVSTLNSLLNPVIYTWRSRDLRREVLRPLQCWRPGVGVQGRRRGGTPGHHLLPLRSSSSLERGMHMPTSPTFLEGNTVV
# S1P2 agonist: S1P2 receptor agonists, primary screen, cell-based. Sphingosine 1-phosphate receptor 2 (Homo sapiens), O95136. S1P2-expressing cell line, agonist reporter read-out. activation, % at 4.5 µM. actives 0.46% (n = 97,000). AID 729, 2007; in the data active = activation above about 16%
# Hits are given with their value; . = inactive; / = no result given. Cut-off read from the data, not from the text of the source, unless noted: active = inhibition above about 30%; inactive = the rest.
SMILES,PostGolgi yeast,PostGolgi ctrl,GALR2 ag,GALR2 antag,S1P2 blocker,S1P2 agonist
Cc1ccc(Cl)cc1N1CCN(C(=O)C2(S(=O)(=O)c3ccc(Cl)cc3)CC2)CC1,.,40,.,.,.,.
O=C(Nc1ccc2c(c1)OCCO2)NC1(C(F)(F)F)Oc2ccccc2O1,.,34,.,.,.,.
Cc1cc(C)n2c(SCc3ccccc3Cl)nnc2n1,.,38.5,.,.,.,.
CCn1c(SCc2ccc(C#N)cc2)nnc1-c1ccc(S(=O)(=O)N2CCCCC2)cc1,.,43.0,.,.,.,.
O=C(COC(=O)c1ccccc1Sc1ccc(C(F)(F)F)cc1[N+](=O)[O-])NC(=O)NC1CCCC1,/,/,.,.,/,/
N#CCSc1nnc(COc2cccc3ccccc23)n1-c1cccc(Cl)c1,.,53.6,.,.,.,.
CCOC(=O)C(=Cc1ccc(OCc2ccc([N+](=O)[O-])cc2)c(OC)c1)C(=O)OCC,.,43,.,.,.,.
Cc1cccc(-n2c(SCC(=O)N3CC(=O)Nc4ccccc43)nc3ccccc3c2=O)c1C,/,/,.,.,/,/
Cc1ccccc1C(=O)OCCCN=C1NS(=O)(=O)c2ccccc21,/,/,.,.,.,.
COc1ccccc1NC(=S)NNC(=O)c1nn(C)cc1Cl,.,.,.,.,.,.
O=C(COC(=O)CNC(=O)c1ccccc1)Nc1ccc(Cl)cc1C(F)(F)F,/,/,.,.,/,/
COc1ccc(CNS(=O)(=O)c2cccc(S(=O)(=O)N3CCOCC3)c2)cc1,.,.,.,.,.,.
COc1ccc(N2CCN(C(c3cc4cc(C)ccc4[nH]c3=O)c3nnnn3Cc3ccccc3)CC2)cc1 (configuration not stated),.,.,.,.,.,.
COc1ccccc1-c1cc(C(F)(F)F)n2ncc(S(=O)(=O)c3ccccc3)c2n1,.,46.0,.,.,.,.
Cc1ccc(C)c(C(=O)CN2C(=O)NC3(CCC(C)CC3)C2=O)c1 (configuration not stated),/,/,.,.,/,/
Cc1cccc(-n2c(=O)c(C#N)cc3c(=O)n4ccccc4nc32)c1,.,.,23.9,.,.,39.3
c1ccc(-c2cc(-c3nn4c(-c5ccco5)nnc4s3)c3ccccc3n2)cc1,.,37.9,.,.,.,.
COc1cc(OC)c(-c2nn3c(-c4ccco4)nnc3s2)cc1OC,.,34.4,.,.,.,.
Cc1cc(C)n(-c2nc3sc4c(c3c(=O)[nH]2)CCCC4)n1,99,98,.,.,.,.
CCOC(=O)CN1C(=O)N[C@H](c2ccc(Br)cc2)C(C(C)=O)=C1C,/,/,.,.,/,/
COc1ccc(C(=O)Nc2ccc3c(c2)C(=O)c2ccccc2C3=O)cc1OC,/,/,.,.,/,/
Cc1ccc(O)c(NC(=O)c2cc3nc4c(c(C(F)(F)F)n3n2)CCc2ccccc2-4)c1,.,35,.,.,.,.
CNS(=O)(=O)c1cccc(C(=O)Nc2cccnc2)c1,.,34,.,.,.,.
COc1ccc2nc(SCC(=O)Nc3ccc(S(=O)(=O)N4CCCC4)cc3)c(C#N)cc2c1,.,33,.,.,.,.
COc1ccc(OC)c(C(c2nnnn2Cc2ccccc2)N2CCN(C)CC2)c1 (configuration not stated),.,36.5,.,.,.,.
SMILES,PostGolgi yeast,PostGolgi ctrl,GALR2 ag,GALR2 antag,S1P2 blocker,S1P2 agonist
CCOc1ccc(NS(=O)(=O)c2cc(OCC(N)=O)c(C)cc2Cl)cc1,/,/,.,.,/,/
CCOc1ccc(CNC(=O)c2ccc(Sc3ccc(C)cc3)c(NC(C)=O)c2)cc1,/,/,.,.,/,/
N#Cc1cc2c(nc1SCC(O)CS(=O)(=O)Cc1ccc(Cl)cc1)CCCC2 (configuration not stated),.,36,.,.,.,.
Cc1ccc(NC(=O)C(=O)NCc2ccc(/C=C(/C#N)C(=O)NCc3cccnc3)o2)cc1C,/,/,.,.,/,/
Cc1[nH][nH]c(=O)c1C(c1ccc(-c2ccc(Cl)cc2Cl)o1)c1c(C)[nH][nH]c1=O,.,.,.,.,.,.
CC1CCCCN1C(=O)CSc1nc(N)cc(=O)[nH]1 (configuration not stated),.,30.0,.,.,.,.
O=c1cc(CNCCCO)c2ccccc2[nH]1,.,.,.,.,.,22.8
Cc1ccc(OC(=O)C2c3ccccc3Oc3ccccc32)cc1C,/,/,.,.,/,/
COc1ccc(NC(=O)[C@@H](NC(=O)c2ccccc2)C(C)C)cc1S(=O)(=O)N1CCCCC1,/,/,.,.,/,/
CC(=O)CSc1nnc(-c2ccc(S(=O)(=O)N3CCC(C)CC3)cc2)o1,/,/,.,.,.,.
O=C(/C(=C/c1ccc(Cl)cc1)c1nc2ccccc2[nH]1)c1cccs1,104,101,.,.,.,.
Cc1ccc(C)c(NS(=O)(=O)c2cc(C(=O)Nc3ccccc3-c3ccccc3)ccc2Cl)c1,.,.,.,.,.,.
CSc1nc(N)nc(SCC(=O)C23CC4CC(CC(C4)C2)C3)c1C#N,.,60,.,.,.,.
Cc1sc2nc(C(C)C)nc(SCC(=O)NCc3ccco3)c2c1C,.,40,.,.,.,.
CC1CCCN(c2nc3c(c(=O)[nH]c(=O)n3C)n2CCSc2nc3ccccc3o2)C1 (configuration not stated),.,.,.,.,.,.
CCCCOc1ncnc2c1[nH]c1ccc(OCC)cc12,.,.,.,.,.,.
Cc1ccc(SCCC(=O)Nc2ccc(Br)c(C)c2)cc1,/,/,.,.,/,/
CCOC(=O)CCCNC(=O)COC(=O)c1ccc(O)cc1,.,.,.,.,.,.
O=C(NCCc1csc(-c2cccnc2)n1)c1cccs1,.,.,.,.,/,/
CCOc1cc(C=O)ccc1OS(=O)(=O)c1ccc(NC(C)=O)cc1,/,/,.,.,/,/
COC(=O)c1c(NC(=O)COC(=O)CNC(=O)C2CCCCC2)sc(C)c1C,/,/,.,.,/,/
COC(=O)Nc1ccc(S(=O)(=O)N2CCCc3ccccc32)cc1,.,.,.,.,.,.
Cc1ccc2c(c1)c1c3n2CCN(C(=O)CN2CCN(C)CC2)C3CCC1 (configuration not stated),.,.,.,.,/,/
Cc1cc(-c2nc3c4c5c(sc4[nH]c(=O)n3n2)CCC5)c(C)o1,.,31,.,.,.,.
CC1=C(n2nnc([N+](=O)[O-])n2)C(c2cccnc2)C(C#N)=C(N)O1 (configuration not stated),/,/,.,.,/,/
SMILES,PostGolgi yeast,PostGolgi ctrl,GALR2 ag,GALR2 antag,S1P2 blocker,S1P2 agonist
Cc1ccc(NC(=O)c2cc(N3C(=O)C=CC3=O)ccc2Cl)cc1C,/,/,.,.,/,/
CC(OC(=O)c1ccc2ccccc2n1)C(=O)Nc1ccc(N2CCOCC2)cc1 (configuration not stated),.,31.3,.,.,.,.
Cc1cc(N2C(=O)C3C4CC(C(Br)C4Br)C3C2=O)no1 (configuration not stated),/,/,.,.,/,/
COc1ccc(CN(C(=O)CSc2nnc(-c3ccc(F)cc3)o2)c2ccc(F)cc2)cc1,.,38,.,.,/,/
Cn1c(=O)n(CCCOc2ccc(Cl)cc2)c2ccccc21,.,49.1,.,.,.,.
Cc1ccc2cc(CN(Cc3ccc4c(c3)OCO4)Cc3nnnn3Cc3ccco3)c(=O)[nH]c2c1,.,30.3,.,.,.,.
